Reference: PubChem BioAssay (NCI)
This is part of a sample that, as a whole, favours compounds with a hit. Of some 83,000 tested, about 20% had one in any assay.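 How to read the values: 0–100, growth inhibition (40 = 60% inhibited); 0, no net growth; -100 to 0, cell death (-40 = 40% of starting cells died; -100 = all dead).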 Unmarked numbers belong to inactive results. Calls of active or inactive are those of the source. Rule for the calls: active = growth percent below 10; inactive = the rest.

test system: HL-60(TB) leukemia; assay: NCI-60 one-dose screen, 48 h (100 = growth as untreated, 0 = no growth, -100 = all killed); conditions: 10 µM unless noted

**Q.** `NC(N)=N/N=C(\N=Nc1ccccc1)c1ccc(Cl)cc1` was tested. Which growth did it give?
**A.** The growth was -8.35% (active).

**Q.** How did the growth turn out when `CCCCCc1c(C)[nH]c(/C=C2\N=C(c3ccc[nH]3)C=C2Oc2ccc(OC)cc2)c1C` was run?
**A.** Its growth is -39% [100 µM] (active).

**Q.** How did the growth turn out when `O=C(N=c1oc2ccccc2cc1-c1cc2ccccc2[nH]1)Nc1ccc(Cl)cc1` was run?
**A.** The growth was 78.6%.

**Q.** Which growth does the source give for `COC(=O)C(CCC(=O)CCl)N1C(=O)c2ccccc2C1=O` (stereo not drawn) here?
**A.** Its growth is 84.5%.

**Q.** For `CCC12CCC[N+]3([O-])CCC4(C(=Nc5ccccc54)C(O)(C(=O)OC)C1)C23` (stereo not drawn), which growth is on record?
**A.** The growth was 124%.

**Q.** `CSc1ccc2c(c1)c(CCN)c(C)n2Cc1ccc(Cl)c(Cl)c1` was tested. Which growth did it give?
**A.** Its growth is -69.9% (active).

**Q.** `COc1c(Br)cc(C(c2cc(Br)c(OC)c(Br)c2)c2ccccc2C(=O)O)cc1Br` was tested. Which growth did it give?
**A.** The growth was 91%.

**Q.** With `N#Cc1nc(-c2ccccc2)oc1S(=O)(=O)N1CCN(c2ccc(F)cc2)CC1` as the compound, how does the growth read?
**A.** Its growth is 28.1%.

**Q.** Which growth does the source give for `CCN(CC)CCCCNc1c2ccc(Cl)cc2nc2ccc(OC)cc12` here?
**A.** The growth was -34.8% (active).

**Q.** `OCCn1cc(-c2nc(-c3c[nH]c4ncccc34)cs2)c2ccccc21` was tested. Which growth did it give?
**A.** Its growth is 79.1%.

**Q.** How did the growth turn out when `[2H]C([2H])([2H])Oc1ccc(/C=C/C(=O)/C=C(/C=C/c2ccc(OC([2H])([2H])[2H])c(OC([2H])([2H])[2H])c2OC([2H])([2H])[2H])OB(F)F)c(OC([2H])([2H])[2H])c1OC([2H])([2H])[2H]` was run?
**A.** Its growth is 52.3%.

**Q.** `COC(=O)C(N)CC(C)C` (stereo not drawn) was tested. Which growth did it give?
**A.** The growth was 94.6%.

**Q.** For `C1=CC2=CC=C3C=CC=C4C(c5nc6c7ccccc7c7ccccc7c6[nH]5)=CC(=C1)C2C34` (stereo not drawn), which growth is on record?
**A.** Its growth is 111%.
